From PubChem BioAssay AID1159580 (chemical genetic matrix, 2015)
Values joined by “and” are separate entries in the source; they are usually repeats but may differ in a detail not shown here. Equal values may be shown once. Hit rate of the full screen: of about 5,500 compounds, about 2,000 (36%) were called active. Roughly 18% stayed inconclusive and do not appear here. Cut-off read from the data, not from the text of the source: active = normalized growth mostly below about 0.91 (no sharp cut-off); inconclusive = no clear call, values can overlap the other calls; inactive = mostly above about 0.92. This is one part of the list.

Experiment: chemical genetic growth profiling, strain panel (AID 1159580);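 note: tested at 20 µM; growth read once vehicle control cultures reached saturation at 30 °C; 1 = growth at the plate median or of vehicle wells; lower values mean less growth of the strain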
Conditions: S. cerevisiae deletion strains, growth OD

Measured: normalized growth

CC(C)CCCC(C)C1CCC2C3CC[C@H]4CCCC[C@]4(C)C3CC[C@]12C (some centres not stated)
inactive: locus YAL013W, strain DEP1, hits give low values 1.09 | locus YAL021C, strain ccr4, hits give low values 1 | locus YAL026C, strain drs2, hits give low values 1.02 | locus YAL030W, strain snc1, hits give low values 1.02 | locus YBL061C, strain skt5, hits give low values 1.02 | locus YBR009C, strain hhf1, hits give low values 1.03 | locus YBR021W, strain FUR4, hits give low values 1.04 | locus YBR023C, strain chs3, hits give low values 1.02 | locus YBR171W, strain sec66, hits give low values 1.02 | locus YBR229C, strain ROT2, hits give low values 0.963 | locus YBR231C, strain swc5, hits give low values 1.03 | locus YBR279W, strain paf1, hits give low values 1.02 | locus YCL011C, strain gbp2, hits give low values 1.02 | locus YCL016C, strain dcc1, hits give low values 1.02 | locus YCL029C, strain bik1, hits give low values 0.985 | locus YCL061C, strain MRC1, hits give low values 1.02 | locus YCL069W, strain vba3, hits give low values 1.01 | locus YCR088W, strain abp1, hits give low values 1.01 | locus YDL005C, strain med2, hits give low values 1.02 | locus YDL035C, strain GPR1, hits give low values 0.971 | locus YDL040C, strain nat1, hits give low values 1.01 | locus YDL074C, strain BRE1, hits give low values 0.959 | locus YDL101C, strain DUN1, hits give low values 0.952 | locus YDL134C, strain PPH21, hits give low values 0.985 | locus YDL185W, strain tfp1, hits give low values 0.966 | locus YDL192W, strain arf1, hits give low values 0.983 | locus YDR001C, strain nth1, hits give low values 1.01 | locus YDR069C, strain doa4, hits give low values 1.05 | locus YDR101C, strain arx1, hits give low values 0.99 | locus YDR137W, strain rgp1, hits give low values 1 | locus YDR150W, strain NUM1, hits give low values 0.965 | locus YDR159W, strain sac3, hits give low values 1.04 | locus YDR162C, strain NBP2, hits give low values 0.964 | locus YDR195W, strain ref2 1.03 | locus YDR297W, strain sur2, hits give low values 1.02 | locus YDR318W, strain mcm21, hits give low values 1 | locus YDR334W, strain swr1, hits give low values 1.01 | locus YDR335W, strain msn5, hits give low values 1.02 | locus YDR388W, hits give low values 0.987 | locus YDR392W, strain spt3, hits give low values 0.98 | locus YDR502C, strain sam2, hits give low values 0.978 | locus YEL003W, strain gim4, hits give low values 1.03 | locus YEL037C, strain rad23, hits give low values 1.01 | locus YEL061C, strain CIN8 (second series), hits give low values 1.01 | locus YEL061C, strain CIN8, hits give low values 0.994 | locus YER015W, strain faa2, hits give low values 1.02 | locus YER016W, strain bim1, hits give low values 1.02 | locus YER110C, hits give low values 0.988 | locus YER111C, strain swi4, hits give low values 1.03 | locus YER155C, strain BEM2 (second series), hits give low values 1.04 | locus YER155C, strain BEM2, hits give low values 0.998 | locus YER167W, strain BCK2, hits give low values 1.01 | locus YFR010W, strain ubp6, hits give low values 1.02 | locus YGL078C, strain dbp3, hits give low values 0.994 | locus YGL086W, strain mad1, hits give low values 1.01 | locus YGL167C, strain pmr1, hits give low values 1.01 | locus YGL173C, strain kem1, hits give low values 1.02 | locus YGL227W, strain vid30, hits give low values 1.03 | locus YGL240W, strain doc1, hits give low values 1.05 | locus YGL248W, strain PDE1, hits give low values 0.984 | locus YGL253W, strain hxk2, hits give low values 1 | locus YGR078C, strain PAC10, hits give low values 0.967 | locus YGR135W, strain pre9, hits give low values 0.965 | locus YGR229C, strain SMI1, hits give low values 0.979 | locus YGR252W, strain gcn5, hits give low values 1 | locus YHR013C, strain ard1, hits give low values 1.05 | locus YHR027C, strain rpn1, hits give low values 1.01 | locus YHR030C, strain SLT2, hits give low values 0.997 and 0.984 | locus YHR079C, strain IRE1 (second series), hits give low values 1 | locus YHR079C, strain IRE1, hits give low values 1 | locus YHR094C, strain hxt1, hits give low values 0.988 | locus YHR129C, strain ARP1, hits give low values 0.993 | locus YHR142W, strain chs7, hits give low values 0.982 | locus YHR200W, strain rpn10, hits give low values 0.978 | locus YIL066C, strain RNR3, hits give low values 0.974 | locus YIL073C, strain SPO22, hits give low values 1.08 | locus YIL125W, strain kgd1, hits give low values 0.991 | locus YIR030C, strain dcg1, hits give low values 0.987 | locus YJL092W, strain hpr5, hits give low values 1.01 | locus YJL095W, strain BCK1 (second series), hits give low values 1.01 | locus YJL095W, strain BCK1, hits give low values 0.976 and 0.988 | locus YJL115W, strain asf1, hits give low values 1.01 | locus YJL129C, strain trk1, hits give low values 1.01 | locus YJL134W, strain LCB3, hits give low values 0.991 | locus YJL154C, strain vps35, hits give low values 1 | locus YJL164C, strain tpk1, hits give low values 1.02 | locus YJL166W, strain qcr8, hits give low values 1.02 | locus YJL168C, strain set2, hits give low values 0.988 | locus YJL187C, strain SWE1 (second series), hits give low values 0.966 | locus YJL187C, strain SWE1, hits give low values 1.02 | locus YJR043C, strain POL32, hits give low values 1.05 | locus YJR066W, strain TOR1, hits give low values 0.931
